# Reference: PubChem BioAssay (NCI)
# This is part of a sample that, as a whole, favours compounds with a hit. Of some 79,000 tested, about 15% had one in any assay. Unmarked numbers belong to inactive results. Activity calls are given as the source filed them. Cut-off read from the data, not from the text of the source: active = growth inhibition above about 70%; inactive = the rest.
# How the values were obtained:
# [1] = NCI Yeast Anticancer Drug Screen. Data for the rad52 strain (AID 147);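 note: 0% = growth of vehicle-treated control cultures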; conditions: S. cerevisiae rad52 mutant growth inhibition, active compounds read high
# Procedure, shortened: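 Yeast strain carrying a DNA damage repair alteration was exposed to test compounds. Growth inhibition was measured relative to vehicle-treated controls.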
# [2] = NCI Yeast Anticancer Drug Screen. Data for the wt1 strain (AID 149);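 note: 0% = growth of vehicle-treated wt1 cultures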; conditions: S. cerevisiae wt1 strain (SPY 50644) growth inhibition, active compounds read high
# Procedure, shortened: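 Growth inhibition read against vehicle controls after compound exposure of the wt1 yeast strain.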
# [3] = NCI Yeast Anticancer Drug Screen. Data for the rad50EPP+ strain (AID 151);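 note: 0% = growth of vehicle-treated control cultures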; conditions: S. cerevisiae rad50 mutant strain, active compounds read high
# Procedure, shortened: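 Yeast strain carrying rad50 alteration (rad50EPP+) exposed to compounds; growth inhibition measured relative to vehicle-treated controls.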
# [4] = NCI Yeast Anticancer Drug Screen. Data for the mgt1 strain (AID 153); conditions: S. cerevisiae mgt1 mutant growth inhibition, active compounds read high
# Procedure, shortened: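 Yeast mgt1 strain (DNA repair/cell-cycle alteration panel) exposed to compounds; growth inhibition measured relative to vehicle-treated controls.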
# [5] = NCI Yeast Anticancer Drug Screen. Data for the rad50 strain (AID 155);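 note: 0% = growth of vehicle-only cultures of the same strain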; conditions: S. cerevisiae rad50 strain growth inhibition, active compounds read high
# Procedure, shortened: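 Readout: growth inhibition relative to vehicle-treated cultures. Compound exposure was carried out in a genetically defined yeast strain deficient in DNA damage repair.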
# [6] = NCI Yeast Anticancer Drug Screen. Data for the mec2-1 strain (AID 157); conditions: S. cerevisiae mec2-1 strain, active compounds read high
# Procedure, shortened: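 mec2-1 yeast strain, carrying an alteration in DNA damage repair or cell cycle control, was exposed to compounds; growth inhibition was measured relative to vehicle-treated controls.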
# [7] = NCI Yeast Anticancer Drug Screen. Data for the rad14 strain (AID 159);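 note: 0% = growth of vehicle-treated control cultures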; conditions: S. cerevisiae rad14 strain growth inhibition, active compounds read high
# Procedure, shortened: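 Growth inhibition vs vehicle controls; genetically altered yeast strain (DNA damage repair defect) treated with test compounds.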
# [8] = NCI Yeast Anticancer Drug Screen. Data for the sgs1 mgt1 strain (AID 161);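 note: 0% = growth of cultures given vehicle only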; conditions: S. cerevisiae sgs1 mgt1 strain, active compounds read high
# Procedure, shortened: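 Yeast cells carrying a defined DNA-repair defect were exposed to test compounds. Growth inhibition was measured relative to vehicle-treated controls.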
# [9] = NCI Yeast Anticancer Drug Screen. Data for the CLN2oe strain (AID 163);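 note: 0% = growth of vehicle-only control cultures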; conditions: S. cerevisiae CLN2oe strain, active compounds read high
# Procedure, shortened: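 Yeast cells carrying a defined cell-cycle control alteration were exposed to test compounds. Growth inhibition was scored against vehicle-treated control cultures.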
# [10] = NCI Yeast Anticancer Drug Screen. Data for the cln2 rad14 strain (AID 165);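 note: 0% = growth equal to vehicle treated cultures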; conditions: S. cerevisiae cln2 rad14 strain, active compounds read high
# Procedure, shortened: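 Yeast carrying cln2 and rad14 alterations (cell cycle control and DNA damage repair) were exposed to compounds. Growth inhibition was measured against vehicle-treated controls.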
# [11] = NCI Yeast Anticancer Drug Screen. Data for the bub3 strain (AID 167); conditions: S. cerevisiae bub3 mutant strain, active compounds read high
# Procedure, shortened: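 Readout: yeast growth inhibition, expressed relative to vehicle-only wells. The test organism is a mutant strain from a panel with lesions in DNA repair or checkpoint genes.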
# [12] = NCI Yeast Anticancer Drug Screen. Data for the wt2 strain (AID 169);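 note: 0% = growth of vehicle-treated yeast cultures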; conditions: S. cerevisiae wt2 strain growth inhibition, active compounds read high
# Procedure, shortened: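 Yeast cells were exposed to test compounds, and growth inhibition was measured relative to vehicle-treated controls.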
# [13] = NCI Yeast Anticancer Drug Screen. Data for the mlh1 strain (AID 171);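 note: 0% = growth of vehicle-treated control cultures of the same strain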; conditions: S. cerevisiae mlh1 strain growth inhibition, active compounds read high
# Procedure, shortened: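 Yeast carrying a defined genetic alteration in DNA damage repair or cell cycle control were exposed to test compounds. Growth inhibition was measured relative to vehicle-treated controls.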
# [14] = NCI Yeast Anticancer Drug Screen. Data for the sgs1 strain (AID 173);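 note: 0% = growth of vehicle-only control cultures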; conditions: S. cerevisiae sgs1 mutant, active compounds read high
# Procedure, shortened: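 Yeast mutant strains carrying defined defects in DNA damage repair or cell cycle control were exposed to test compounds. Growth inhibition was scored against vehicle-treated controls.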
# [15] = NCI Yeast Anticancer Drug Screen. Data for the mlh1 rad18 strain (AID 175); conditions: S. cerevisiae mlh1 rad18 strain growth inhibition, active compounds read high
# Procedure, shortened: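 Growth inhibition of the yeast strain was measured after compound exposure and expressed relative to vehicle-treated controls. The strain carries defined defects in DNA damage repair.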
# [16] = at 5.0 µM (retest, dose inferred, filed as 0.5)
# [17] = at 50.0 µM (retest, dose inferred, filed as 5.0)
smiles,measurement,setting,value
OC(c1ccccc1)(c1ccccc1)c1nccc2ccccc12,growth inhibition,[1]; at 1.2 µM,40%
same,growth inhibition,[1]; at 3.7 µM,39%
same,growth inhibition,[1]; at 11.0 µM,48%
same,growth inhibition,[1]; at 33.0 µM,62%
same,growth inhibition,[1]; at 100.0 µM,81% (active)
same,growth inhibition,[2]; at 1.2 µM,3%
same,growth inhibition,[2]; at 3.7 µM,-3%
same,growth inhibition,[2]; at 11.0 µM,26%
same,growth inhibition,[2]; at 33.0 µM,-2%
same,growth inhibition,[2]; at 100.0 µM,29%
same,growth inhibition,[3]; at 1.2 µM,14%
same,growth inhibition,[3]; at 3.7 µM,14%
same,growth inhibition,[3]; at 11.0 µM,32%
same,growth inhibition,[3]; at 33.0 µM,13%
same,growth inhibition,[3]; at 100.0 µM,0%
same,growth inhibition,[4]; at 1.2 µM,-11%
same,growth inhibition,[4]; at 3.7 µM,8%
same,growth inhibition,[4]; at 11.0 µM,11%
same,growth inhibition,[4]; at 33.0 µM,15%
same,growth inhibition,[4]; at 100.0 µM,51%
same,growth inhibition,[5]; at 1.2 µM,4%
same,growth inhibition,[5]; at 3.7 µM,15%
same,growth inhibition,[5]; [16],14%
same,growth inhibition,[5]; at 11.0 µM,24%
same,growth inhibition,[5]; at 33.0 µM,39%
same,growth inhibition,[5]; [17],50%
same,growth inhibition,[5]; at 50.0 µM,67.7%
same,growth inhibition,[5]; at 100.0 µM,70% (active)
same,growth inhibition,[6]; at 1.2 µM,0%
same,growth inhibition,[6]; at 3.7 µM,3%
same,growth inhibition,[6]; [16],2%
same,growth inhibition,[6]; at 11.0 µM,9%
same,growth inhibition,[6]; at 33.0 µM,7%
same,growth inhibition,[6]; [17],40%
same,growth inhibition,[6]; at 50.0 µM,75% (active)
same,growth inhibition,[6]; at 100.0 µM,49%
same,growth inhibition,[7]; at 1.2 µM,3%
same,growth inhibition,[7]; at 3.7 µM,2%
same,growth inhibition,[7]; at 11.0 µM,3%
same,growth inhibition,[7]; at 33.0 µM,3%
same,growth inhibition,[7]; at 100.0 µM,39%
same,growth inhibition,[8]; [16],-4%
same,growth inhibition,[8]; [17],58%
same,growth inhibition,[8]; at 50.0 µM,71.5% (active)
same,growth inhibition,[9]; at 1.2 µM,25%
same,growth inhibition,[9]; at 3.7 µM,34%
same,growth inhibition,[9]; at 11.0 µM,28%
same,growth inhibition,[9]; at 33.0 µM,35%
same,growth inhibition,[9]; at 100.0 µM,59%
same,growth inhibition,[10]; [16],6%
same,growth inhibition,[10]; [17],7%
same,growth inhibition,[10]; at 50.0 µM,55.4%
same,growth inhibition,[11]; at 1.2 µM,14%
same,growth inhibition,[11]; at 3.7 µM,22%
same,growth inhibition,[11]; [16],0%
same,growth inhibition,[11]; at 11.0 µM,25%
same,growth inhibition,[11]; at 33.0 µM,25%
same,growth inhibition,[11]; [17],45%
same,growth inhibition,[11]; at 50.0 µM,60.6%
same,growth inhibition,[11]; at 100.0 µM,75% (active)
same,growth inhibition,[12]; at 1.2 µM,-56%
same,growth inhibition,[12]; at 3.7 µM,-17%
same,growth inhibition,[12]; at 11.0 µM,-31%
same,growth inhibition,[12]; at 33.0 µM,-21%
same,growth inhibition,[12]; at 100.0 µM,38%
same,growth inhibition,[13]; at 1.2 µM,-2%
same,growth inhibition,[13]; at 3.7 µM,12%
same,growth inhibition,[13]; at 11.0 µM,5%
same,growth inhibition,[13]; at 33.0 µM,14%
same,growth inhibition,[13]; at 100.0 µM,54%
same,growth inhibition,[14]; at 1.2 µM,15%
same,growth inhibition,[14]; at 3.7 µM,3%
same,growth inhibition,[14]; at 11.0 µM,4%
same,growth inhibition,[14]; at 33.0 µM,16%
same,growth inhibition,[14]; at 100.0 µM,71% (active)
same,growth inhibition,[15]; [16],12%
same,growth inhibition,[15]; [17],74% (active)
same,growth inhibition,[15]; at 50.0 µM,51%
